Data reported in PubChem BioAssay (NCATS).
Results filed as inconclusive are left out. Activity calls are given as the source filed them. The call rests on the fitted dose curve; in most records, active means well fitted curve in the direction sought with a large enough effect; inconclusive means small, poorly fitted or top-dose-only effect, or another doubt; inactive means no such curve, though single readings can be large; an effect the other way counts as inactive or inconclusive.

How the values were obtained:
[1] = Cellular Toxicity (caspase-3) Hek293 (AID 664);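 further: cells exposed to compound for 16 h at 37 °C before readout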
Outline: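 qHTS, HEK293 (human embryonic kidney), 16 h cpd exposure in complete medium. Caspase-3/7 activation = luminescence increase; normalized to DMSO/100 uM tamoxifen; Hill-fit AC50.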

[2] = Cellular Toxicity (caspase-3) N2a (AID 665);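 further: compound exposure lasted 16 h at 37 °C before readout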
Outline: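 Caspase-3/7 activation, measured as increased luminescence from aminoluciferin release, is quantified in mouse N2a cells exposed to compounds for 16 h. Values are normalized to DMSO and 10 uM staurosporine, with AC50 derived by Hill modelling.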

[3] = Cellular Toxicity (caspase-3) NIH 3T3 (AID 666)
Outline: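 Cells were plated at 1000 per well and incubated 5 hr at 37°C, then compound was added for 16 hr. Caspase-Glo 3/7 reagent followed for 20 min at room temperature before luminescence was read.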

[4] = Cellular Toxicity (caspase-3) Renal Proximal Tubule (AID 667);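 further: cells exposed to compound for 16 hours at 37 °C before detection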
Outline: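 Caspase-Glo 3/7 read-out, rat primary kidney proximal tubule cells. Compound exposure 16 h, 37 °C; detection after 1 h at RT. Activity scaled to DMSO and 10 uM staurosporine.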

[5] = molecular target: Cytochrome P450 3A4 (Homo sapiens) (UniProt P08684); test: qHTS Assay for Inhibitors and Substrates of Cytochrome P450 3A4 (AID 884); further: series mostly up to about 57 µM; nearly all actives have a fitted effect of over 50% in size
Outline: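 Luminescent readout of luciferin produced by CYP3A4 (20 nM) dealkylation of Luciferin-PPXE, 25 uM (its KM). NADPH-driven reaction ran 60 min at RT after 10 min compound preincubation; data scaled to 57 uM ketoconazole as 100% inhibition.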

[6] = molecular target: Guanine nucleotide-binding protein G(i) subunit alpha-1 (Homo sapiens) (UniProt P63096); test: qHTS Assay for Inhibitors of RGS12 GoLoco Motif Activity (Green Fluorophore) (AID 879);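 further: negative values mean loss of peptide binding seen as reduced polarization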
Outline: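 A drop in FITC polarization marked displacement of the FITC-tagged RGS12 GoLoco peptide (10 nM) from Gαi1 (50 nM). Compounds were incubated 10 min at room temperature in Tris pH 7.5 buffer containing 150 mM NaCl, 0.1 mM GDP and 0.05% NP40; unlabeled peptide titration served as control.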

[7] = qHTS Assay for Identification of Small Molecule Agonists for Thrombopoietin (TPO) Signaling Pathway (AID 917)
Outline: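 Human TPO receptor–transfected Ba/F3 cells (murine, IL-3-dependent) in IL-3-deficient medium; compounds plus TPO at EC50, 26 pM final; 24 hrs, 37 C; GpIIb-luciferase luminescence after 10 min RT detection.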

[8] = molecular target: Cytochrome P450 2C19 (Homo sapiens) (UniProt P33261); test: qHTS Assay for Inhibitors and Substrates of Cytochrome P450 2C19 (AID 899); further: nearly all actives have a fitted effect of over 60% in size
Outline: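 Reactions contain 5nM enzyme, 10uM Luciferin-H EGE (KM) and 50mM KPO4; compound preincubates 10 min at 37C, NADPH regeneration starts turnover for 60 min. Luminescence after detection reagent gives activity.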

[9] = Confirmation and Secondary Assay for Modulators of Hemoglobin Beta Chain Splicing at IVS2 654 locus (AID 910);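 further: HeLa cells stably carrying EGFP split by mutant beta-globin IVS2-654 intron; per-well total GFP intensity by laser scanning cytometry after 2-day treatment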
Description: NIH Chemical Genomics Center [NCGC] NIH Molecular Libraries Screening Centers Network [MLSCN] MLSCN Grant: 1 X01 MH080684-01 PI Name: Dr. Ryszard Kole NCGC Assay Overview: Modulation of Alternative Splicing as Therapy Abnormal splicing is associated with a number of diseases, including cancer and genetic diseases such as cystic fibrosis, muscular dystrophy and beta-thalassemia. Alteration of disease associated splicing patterns provides a promising target for treatment. […] Mutations in the second intron of the b-globin gene at positions 654 or 705 are clinically relevant and cause mis-splicing which results in an out of frame gene product. […] EGFP-654 HeLa Cells as screen system. HeLa cell lines were stably transfected with a construct in which the EGFP (enhanced green fluorescent protein) cDNA was interrupted by the second intron of the beta-globin gene (IVS2-654). The ISV2 intron contains mutations which cause mis-splicing of EGFP and premature termination of EGFP which results in a nonfluorescent protein product. […]
NCGC Assay Protocol Summary: Confirmatory Screening. […] Plates were read in the Acumen Explorer (TTP Labtech) using 488 nm laser excitation and 500-520 nm emission PMT filter in a 1 x […] capture mode. Fluorescnet objects ranging in size from 5 to 250 uM were measured and the total peak GFP intensity for each well was used for data analysis. […]

Sequence of Guanine nucleotide-binding protein G(i) subunit alpha-1 (Homo sapiens) (P63096 whole entry, looked up): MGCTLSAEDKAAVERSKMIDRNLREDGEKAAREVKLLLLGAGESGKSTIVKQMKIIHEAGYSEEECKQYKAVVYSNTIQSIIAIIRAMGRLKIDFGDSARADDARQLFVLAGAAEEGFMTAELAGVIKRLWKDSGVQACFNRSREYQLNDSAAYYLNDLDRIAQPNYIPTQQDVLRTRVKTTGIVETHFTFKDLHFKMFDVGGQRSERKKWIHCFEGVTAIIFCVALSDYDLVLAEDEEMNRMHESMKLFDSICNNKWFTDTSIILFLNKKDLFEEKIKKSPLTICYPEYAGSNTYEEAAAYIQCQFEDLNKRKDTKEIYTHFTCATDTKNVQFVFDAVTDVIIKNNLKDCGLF
Sequence of Cytochrome P450 3A4 (Homo sapiens) (P08684 whole entry, looked up): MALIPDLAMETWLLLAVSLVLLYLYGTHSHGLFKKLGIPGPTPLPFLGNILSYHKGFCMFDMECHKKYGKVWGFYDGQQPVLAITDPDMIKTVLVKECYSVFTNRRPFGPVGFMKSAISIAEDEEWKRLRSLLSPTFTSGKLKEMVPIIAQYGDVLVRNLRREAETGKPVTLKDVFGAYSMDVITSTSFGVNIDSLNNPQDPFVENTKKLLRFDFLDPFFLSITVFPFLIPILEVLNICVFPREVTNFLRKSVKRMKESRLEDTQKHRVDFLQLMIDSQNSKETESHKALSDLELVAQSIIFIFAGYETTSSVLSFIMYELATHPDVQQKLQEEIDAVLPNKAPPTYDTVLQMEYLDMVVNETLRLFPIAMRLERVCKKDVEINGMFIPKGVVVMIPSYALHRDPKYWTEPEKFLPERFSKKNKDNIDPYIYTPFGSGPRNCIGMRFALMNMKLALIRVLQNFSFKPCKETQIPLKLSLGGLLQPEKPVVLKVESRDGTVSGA
Sequence of Cytochrome P450 2C19 (Homo sapiens) (P33261 whole entry, looked up): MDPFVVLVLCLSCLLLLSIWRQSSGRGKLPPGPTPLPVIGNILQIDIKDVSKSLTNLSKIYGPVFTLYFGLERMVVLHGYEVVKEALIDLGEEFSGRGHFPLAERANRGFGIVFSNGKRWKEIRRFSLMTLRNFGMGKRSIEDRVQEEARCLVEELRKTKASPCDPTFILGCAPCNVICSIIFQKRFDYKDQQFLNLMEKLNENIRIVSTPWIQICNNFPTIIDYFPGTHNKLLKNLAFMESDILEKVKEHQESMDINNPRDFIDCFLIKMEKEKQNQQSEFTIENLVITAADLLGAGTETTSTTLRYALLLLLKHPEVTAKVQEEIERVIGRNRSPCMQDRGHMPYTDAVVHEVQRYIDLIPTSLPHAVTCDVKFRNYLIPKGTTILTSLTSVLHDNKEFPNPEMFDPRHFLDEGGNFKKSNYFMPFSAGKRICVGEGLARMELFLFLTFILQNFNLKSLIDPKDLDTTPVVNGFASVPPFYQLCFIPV

Compound: COc1ccc(CCC(=O)c2c(O)cc(O[C@@H]3O[C@H](CO)[C@@H](O)[C@H](O)[C@H]3O[C@@H]3O[C@@H](C)[C@H](O)[C@@H](O)[C@H]3O)cc2O)cc1O
- outcome [1]: inactive
- outcome [2]: inactive
- outcome [3]: inactive
- outcome [4]: inactive
- outcome [5]: inactive

Compound: C=C1C[C@]23C[C@@]1(O)CC[C@H]2[C@@]12C=C[C@H](O)[C@@](C)(C(=O)O1)[C@H]2[C@@H]3C(=O)O
- outcome [1]: inactive
- outcome [2]: inactive
- outcome [3]: inactive
- outcome [4]: inactive

Compound: C[C@]1(C2CCCC2)Cc2cc(OCC(=O)O)c(Cl)c(Cl)c2C1=O
- outcome [6]: inactive
- outcome [7]: inactive

Compound: CC(C)C[C@H](NC(=O)[C@@H]1O[C@H]1C(=O)O)C(=O)NCCCCN=C(N)N
- outcome [6]: inactive
- outcome [8]: inactive
- outcome [7]: inactive

Compound: CCOC(=O)C(CCc1ccccc1)NC(C)C(=O)N1Cc2ccccc2CC1C(=O)O (configuration not stated)
- outcome [5]: inactive
- outcome [9]: inactive

Compound: O=C(/C=C/C=C/c1ccc2c(c1)OCO2)N1CCCCC1
- outcome [9]: inactive
